# High-throughput results as filed in PubChem BioAssay.
# bovine MsrA act = activates bovine MsrA enzyme; purified bovine MsrA, absorbance read-out; activation, % at 10.6 µM; hit rate 0.3% among 360,000; in the data active = activation above about 7.5%;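 note: 0% = vehicle and 100% = reference activator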
# PKA-R1A activ = activators of PKA-R1A complex; activation, % at 11.4 µM; hit rate 0.083% among 340,000; AID 504707; PKA-R1A dissociation, Cy5-IP20 fluorescence polarization; scaled: DMSO 0%, 113 µM cGMP 100%; P00514+P68181;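 active = percent activation above the mean of all tested compounds plus 3 SD, cut at about 19% in these data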;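 note: higher means more PKAc released from R1A so a rise in polarization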
# PKA-R2B activ = PKA-R2B complex activation; P22694+P31323; PKA-R2B holoenzyme dissociation, Cy5-IP20 fluorescence polarization; R2B truncated from residue 108, S112A mutant; 0% DMSO only, 100% 113 µM cGMP; activation, % at 11.4 µM; hit rate 0.079% among 340,000;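 active = activation above a cutoff set at the mean over all compounds plus 3 SD, cut at about 18% in these data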;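 note: higher means more holoenzyme dissociation and a rise in polarization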
# Target sequence (P31323 whole entry, looked up, other chains not shown, the tested form may be a part): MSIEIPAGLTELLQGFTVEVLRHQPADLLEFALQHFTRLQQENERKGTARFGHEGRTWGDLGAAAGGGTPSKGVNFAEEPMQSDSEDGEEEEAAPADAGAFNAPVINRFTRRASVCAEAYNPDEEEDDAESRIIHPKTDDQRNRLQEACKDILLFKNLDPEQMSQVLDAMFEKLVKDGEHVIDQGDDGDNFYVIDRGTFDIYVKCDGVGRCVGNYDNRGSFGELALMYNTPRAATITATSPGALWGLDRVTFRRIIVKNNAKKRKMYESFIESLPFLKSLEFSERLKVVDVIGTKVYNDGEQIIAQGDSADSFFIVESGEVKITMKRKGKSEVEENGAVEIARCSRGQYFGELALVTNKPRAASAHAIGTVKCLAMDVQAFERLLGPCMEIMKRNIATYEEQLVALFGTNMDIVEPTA
# MsrA inhibitor = inhibitors of bovine MsrA. purified bovine MsrA, absorbance read-out. inhibition, % at 15.5 µM. hit rate 0.75% among 360,000. AID 651718; in the data active = inhibition above about 4.5%;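 note: 0% = vehicle wells with enzyme and 100% = reference inhibitor wells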
# R2B FP artifact = fluorescence polarization artifact in PKA-R2B activator counter-screen; shares compounds with PKA-R2B activ; FP artifact counterscreen; activation, % at 11.4 µM; hit rate 6% among 270; AID 504796; in the data active = activation above about 20%;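 note: Cy5 labelled IP20 peptide probe with compound but no PKA protein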
# PKA-R2B confirm = confirmation of human PKA-R2B complex activators; shares compounds with PKA-R2B activ; fluorescence polarization, activation; activation, % at 11.4 µM; hit rate 9% among 270; AID 504797; in the data active = activation above about 19%
# Target sequence (P31323 whole entry, looked up): as the sequence (P31323 whole entry, looked up, other chains not shown, the tested form may be a part) above
# * marks the source's active call; other numbers are inactive results; i = inactive; . = no result given; + = active, no number. Compounds with a hit are over-represented: about 1.1% of the library has one in this group of screens.
SMILES,bovine MsrA act,PKA-R1A activ,PKA-R2B activ,MsrA inhibitor,R2B FP artifact,PKA-R2B confirm
CN1C2CCC1CC(NC(=O)c1cc(S(=O)(=O)N(C)C)c(Cl)cc1Cl)C2 (centres undefined),-2,5,19*,0,2,1
CCCc1cc(=O)n2[nH]c(NCc3c(Cl)cccc3Cl)nc2n1,-4,15,24*,0,22*,18
O=C(CSC1=NS(=O)(=O)c2cc(F)ccc2N1)Nc1cccc(F)c1,0,-1,-4,0,.,.
Cc1cc(N2CCNC[C@@H]2C)ccc1N1CCN(Cc2ccccc2)[C@@H](C)C1,.,.,.,-1,.,.
O=S(=O)(O)c1cccc2c(N=Nc3ccc(O)c4ncccc34)cccc12,1,0,21*,.,-2,12
Cc1ccc(S(=O)(=O)Nc2ccc(C(=O)NCCCn3ccnc3)cc2)cc1[N+](=O)[O-],1,-7,-18,1,.,.
O=C1CCC/C1=C/Nc1cccc(F)c1,-6,-1,19*,1,5,5
CCN(c1ccccc1)S(=O)(=O)c1c[nH]c2ccc([N+](=O)[O-])cc12,3,-8,-4,1,.,.
CC(C)OC(=O)CSc1nnc(-c2ccc(C(C)(C)C)cc2)n1N,0,0,19*,0,-1,3
Cc1ccc2nc(SCC(=O)O)nc(C)c2c1,-14,7,20*,1,2,2
Nc1ccn([C@@H]2O[C@H](C(=O)N[C@H](Cc3ccccc3)C(=O)N3CCN(C(=O)N4CCCCC4)CC3)[C@@H](O)[C@H]2O)c(=O)n1,.,.,.,0,.,.
N#C/C(=C(\O)Cc1ccccc1)c1nc2ccccc2[nH]1,-2,9,2,3,.,.
Cc1cccc(/C=N/NC(=O)c2ccccc2OCc2cccc(Br)c2)n1,1,-7,-3,0,.,.
O=C(NC1CCCCC1)c1cc(S(=O)(=O)N2CCN(c3ccccc3)CC2)ccc1Cl,0,-7,20*,-1,2,-2
CCN(CC)c1ccc(NC(=O)Cn2c(C(C)NC(=O)c3ccccc3)nc3ccccc32)cc1 (centres undefined),-5,1,19*,0,-3,-3
Cc1ccc(C(Nc2ccccc2)c2ccc3ccc(C)nc3c2O)c(C)c1 (centres undefined),.,.,.,0,.,.
CCOc1ccccc1NC(=O)C(OC(=O)c1ccc(CC)cc1)c1ccccc1 (centres undefined),0,1,19*,3,1,1
CCC(c1nnnn1-c1ccc2c(c1)OCCO2)N1CCN(C/C=C/c2ccccc2)CC1 (centres undefined),-1,.,.,0,.,.
O=C(c1ccc(Cl)cc1)[C@@H]1[C@@H]2C(=O)N(c3ccccc3)C(=O)[C@@H]2C2c3ccccc3C=NN21 (some centres undefined),-15,-1,26*,0,4,0
CCN(CC)c1ccc(-n2c(C)c(C(C)=O)c(C(C)=O)c2C)cc1,1,-10,19*,0,0,2
CCc1cc2c(nc1CC)CCCN2S(=O)(=O)c1cccs1,.,.,.,1,.,.
O=S(=O)(NC1CCCC1)c1ccc(S(=O)(=O)N(Cc2cccs2)CC2CCCO2)cc1 (centres undefined),-13,5,20*,1,0,1
CCCCCCCCCCCCCCCC[N+](C)(C)CCN(Cc1ccc(OC)cc1)c1ncccn1,1,-4,30*,.,-1,36*
Brc1ccc2cccnc2c1,-3,6,23*,1,-1,0
Cc1ccccc1-c1nc(Cc2ccc(Cl)cc2)no1,-2,-2,19*,1,-2,-1
SMILES,bovine MsrA act,PKA-R1A activ,PKA-R2B activ,MsrA inhibitor,R2B FP artifact,PKA-R2B confirm
COC(=O)C1=C(C)N(Cc2cccc(C(F)(F)F)c2)C(=NCc2ccc(OC)cc2)NC1c1ccccc1C(F)(F)F (centres undefined),.,.,.,0,.,.
COc1cccc(NC(=S)NCCc2ccccn2)c1,-5,-6,0,1,.,.
COC(=O)N1C[C@H](Oc2ncccn2)[C@H]2C[C@@H]1c1ccccc1O2,.,.,.,1,.,.
COc1cc(C(=O)NC2CCN(CC(=O)NC3CCCCC3C)CC2)cc(OC)c1OC (centres undefined),-2,-4,18*,1,5,2
CC(C)(C)OC(=O)N1CCC(CC2CC(c3ccc(Cl)cc3)=NO2)(C(=O)NCC2CCCCC2)CC1 (centres undefined),-13,-8,7,-1,.,.
O=C(O)CSc1cccc[n+]1[O-],5,-2,-2,1,.,.
COc1ccc(OC)c(/C(C)=N/Nc2ccc(C(=O)O)cc2)c1,-6,-4,-1,3,.,.
Cc1ccc(N=Cc2c(O)[nH]c3ccccc23)c([N+](=O)[O-])c1,-4,3,19*,0,3,1
COc1ccc(/C=C(\C#N)C(=O)N=CN(C)C)cc1,-2,-6,-2,1,.,.
COc1ccc(CCNC(=O)Cn2c(=O)oc3cc(Cl)ccc32)cc1OC,-3,7,19*,0,0,-2
Cc1ccccc1N1CCN(S(=O)(=O)C[C@]23CCC(CC2NC(=O)[C@@H](N)CCS(C)(=O)=O)C3(C)C)CC1 (some centres undefined),-4,10,19*,-2,2,-2
COc1ccc(OC)c(C(=O)c2coc3ccc(OC(C)=O)cc23)c1,-14,3,21*,-1,3,0
COc1ccc(CN(Cc2ccc(OC)cc2)S(=O)(=O)c2ccc(-n3cnnn3)c(C)c2)cc1,1,2,0,0,.,.
Nc1[nH]c(C(=O)c2ccccc2)c(-c2cccc(C(F)(F)F)c2)c1C(=O)NCCc1c[nH]c2ccccc12,.,.,.,0,.,.
Cc1ccccc1-n1c(SCC(=O)N/N=C/C=C/c2ccccc2[N+](=O)[O-])nc2ccccc2c1=O,-5,-5,21*,2,-1,-5
Cc1nc(CCNC(=O)CC2C(=O)NCCN2Cc2ccoc2)nc2c1CCCC2 (centres undefined),-12,4,23*,1,3,3
CC(C)C[C@H](NC(=O)C1CCCC1)C(=O)N1CCC[C@H]1C(=O)NCc1ccccc1,.,.,.,0,.,.
Cc1ccc(C(NC(=O)N2CCOCC2)C(Cl)Cl)cc1F (centres undefined),-3,-11,22*,1,5,5
CC(=O)Oc1ccc(/C=N/NC2=NS(=O)(=O)c3ccccc32)cc1,-2,4,1,3,.,.
O=C(CSc1nc2nc3c(cc2c(=O)n1-c1ccccc1)CCCC3)Nc1cccc2ccccc12,2,0,19*,1,2,3
CC(C)c1ccc(NC(=O)C2Cc3c(-c4cccc(C(N)=O)c4)ccnc3O2)cc1 (centres undefined),-9,.,.,1,.,.
Oc1ccccc1/C=N/Nc1ncc(Br)cn1,-3,-4,26*,4,3,2
NC(=O)Nc1ccc(Cl)cc1,-3,2,23*,-1,-2,1
COc1ccc(OC)c(-c2cc(-c3cccnc3)nc(N)c2C#N)c1,-2,0,19*,1,0,1
Cc1cnc(NC(=O)CC2CCCC2)s1,-8,0,0,-1,.,.
